Experimental data: PubChem BioAssay (EPA / NIEHS)
Where “and” joins values, the source holds several entries; their conditions need not be identical. Identical values can stand only once. Inconclusive results are not listed. A structure can be active in one record and inactive in another. Calls of active or inactive are those of the source. How the source made its calls, unless noted: active means hit-call score of the fitted dose curve at least 0.9, where 1 is the maximum; inactive means score below 0.9.

assay: CCTE_Mundy_HCI_hNP1_Pro_ResponderAvgInten: CCTE's Proliferation Assay in human neuroprogenitor cells, Mundy Lab (AID 2284224; active means hit-call score of the fitted dose curve at least 0.9, where 1 is the maximum;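 further: human neural progenitor cells hNP1 derived from WA09 embryonic stem cells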); conditions: not given
Procedure, shortened: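 Proliferation read as average intensity of BrdU-positive cells, imaged at 26.25 h post-dosing: chemical exposure started after 40–44 h culture, BrdU during final 4 h, paraformaldehyde fixation. Positive-direction fit relative to DMSO.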

SMILES	outcome
NC(=O)C(F)(F)C(F)(F)C(F)(F)C(F)(F)C(F)(F)C(F)(F)C(F)(F)F	inactive
CCN(CCO)S(=O)(=O)C(F)(F)C(F)(F)C(F)(F)C(F)(F)C(F)(F)C(F)(F)C(F)(F)C(F)(F)F	inactive
C=CC(=O)OCC(F)(F)C(F)(F)C(F)(F)COC(=O)C=C	inactive
OCCCC(F)(F)C(F)(F)C(F)(F)C(F)(F)C(F)(F)C(F)(F)C(F)(F)C(F)(F)F	inactive
OCCCCC(F)(F)C(F)(F)C(F)(F)C(F)(F)F	inactive

assay: BSK_BT_PBMCCytotoxicity: PBMC Cytotoxicity Assessment in the BioMAP Diversity Plus: BT Assay (AID 2284225); conditions: primary human B cells with PBMC;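 further: PBMC viability measured by Alamar Blue dye reduction fluorescence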
Procedure, shortened: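 PBMC (75,000/well) pretreated with compound 1 h, then activated with SEB and TSST-1 (20 ng/mL each final), incubated 90 h; Alamar Blue added 6 h, fluorescence read at 546/580 nm. Fitted relative to DMSO.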

SMILES	AC50	outcome
O=S(=O)(OCC(F)(F)F)C(F)(F)C(F)(F)C(F)(F)C(F)(F)F	8.88 µM (active)	inactive
OCC(O)CC(F)(F)C(F)(F)C(F)(F)C(F)(F)C(F)(F)C(F)(F)C(F)(F)C(F)(F)F (configuration not stated)	–	inactive
C=C(C)C(=O)OCC(F)(F)C(F)(F)C(F)(F)C(F)F	–	inactive
OCC(F)(F)C(F)(F)C(F)(F)C(F)(F)C(F)(F)C(F)(F)CO	–	inactive
O=C(Cl)C(F)(F)C(F)(F)C(F)(F)C(F)(F)C(F)(F)C(F)(F)C(F)(F)F	24.7 µM (active)	inactive
OCC(O)CC(F)(F)C(F)(F)C(F)(F)C(F)(F)F (configuration not stated)	–	inactive
NC(=O)C(F)(F)C(F)(F)C(F)(F)C(F)(F)C(F)(F)C(F)(F)C(F)(F)F	–	inactive
O=C(O)C(F)(F)OC(F)(F)C(F)(F)OC(F)(F)C(F)(F)OC(F)(F)F	14.8 µM (active)	inactive
O=S(=O)(O)CCC(F)(F)C(F)(F)C(F)(F)C(F)(F)F	–	inactive
NC(=O)C(F)(F)C(F)(F)C(F)(F)F	–	inactive
C=CC(=O)OCCC(F)(F)C(F)(F)C(F)(F)C(F)(F)F	37.8 µM (active) and 25.8 µM (active)	–
CCN(CCO)S(=O)(=O)C(F)(F)C(F)(F)C(F)(F)C(F)(F)C(F)(F)C(F)(F)C(F)(F)C(F)(F)F	–	inactive
NC(=O)C(F)(F)C(F)(F)C(F)(F)C(F)F	–	inactive
C=CC(=O)OCC(F)(F)C(F)(F)C(F)(F)COC(=O)C=C	9.5 µM (active) and 8.85 µM (active)	–
O=S(=O)(O)CCC(F)(F)C(F)(F)C(F)(F)C(F)(F)C(F)(F)C(F)(F)C(F)(F)C(F)(F)F	–	inactive
CO[Si](C)(CCC(F)(F)C(F)(F)C(F)(F)C(F)(F)C(F)(F)C(F)(F)F)OC	–	inactive
OCC(F)(F)C(F)(F)C(F)(F)CO	–	inactive
OC(O)C(F)(F)C(F)(F)F	–	inactive
OCCCC(F)(F)C(F)(F)C(F)(F)C(F)(F)C(F)(F)C(F)(F)C(F)(F)C(F)(F)F	46.4 µM (active) and 23.2 µM (active)	–
C[Si](Cl)(Cl)CCC(F)(F)C(F)(F)C(F)(F)C(F)(F)C(F)(F)C(F)(F)F	–	inactive
NC(O)(C(F)(F)F)C(F)(F)F	–	inactive
OCCCCC(F)(F)C(F)(F)C(F)(F)C(F)(F)F	–	inactive
CNS(=O)(=O)C(F)(F)C(F)(F)C(F)(F)C(F)(F)C(F)(F)C(F)(F)C(F)(F)C(F)(F)F	–	inactive
NC(=O)C(F)(F)C(F)(F)C(F)(F)C(F)(F)C(N)=O	–	inactive
OCC(F)(F)C(F)(F)C(F)(F)C(F)(F)C(F)(F)C(F)(F)C(F)(F)C(F)(F)CO	46.1 µM (active) and 47.5 µM (active)	–
O=C(c1ccccc1)c1ccc(O)cc1O	–	inactive
FC(F)(F)C(F)(F)C(F)(F)C(F)(F)C(F)(F)C(F)(F)C(F)(F)CCI	–	inactive
O=C(O)C(F)(F)C(F)(F)C(F)(F)OC(F)(F)F	–	inactive
O=C(O)C(F)(F)C(F)(F)C(F)(F)OC(F)(C(F)(F)F)C(F)(F)F	–	inactive
